According to PubChem BioAssay AID743314 (Broad Institute, 2014):
Potency and affinity values are given separately. Results filed as inconclusive are left out. Activity calls are given as the source filed them.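 Rule for the calls: active = fitted half-maximal concentration no higher than twice the top tested dose, in every repeat run; inconclusive = repeat runs disagree, poor fit, or flat partial inhibition; inactive = the rest.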

target: Endoplasmic reticulum aminopeptidase 1 (Homo sapiens) (UniProt Q9NZ08); experiment: inhibition of human ERAP1 enzyme activity – biochemical, cherry-pick, set 2, plate reader, dose response (AID 743314); settings: Recombinant ERAP1, Leu-AMC fluorescence, 60 min; series mostly up to 11 µM
Sequence (Q9NZ08 whole entry, looked up): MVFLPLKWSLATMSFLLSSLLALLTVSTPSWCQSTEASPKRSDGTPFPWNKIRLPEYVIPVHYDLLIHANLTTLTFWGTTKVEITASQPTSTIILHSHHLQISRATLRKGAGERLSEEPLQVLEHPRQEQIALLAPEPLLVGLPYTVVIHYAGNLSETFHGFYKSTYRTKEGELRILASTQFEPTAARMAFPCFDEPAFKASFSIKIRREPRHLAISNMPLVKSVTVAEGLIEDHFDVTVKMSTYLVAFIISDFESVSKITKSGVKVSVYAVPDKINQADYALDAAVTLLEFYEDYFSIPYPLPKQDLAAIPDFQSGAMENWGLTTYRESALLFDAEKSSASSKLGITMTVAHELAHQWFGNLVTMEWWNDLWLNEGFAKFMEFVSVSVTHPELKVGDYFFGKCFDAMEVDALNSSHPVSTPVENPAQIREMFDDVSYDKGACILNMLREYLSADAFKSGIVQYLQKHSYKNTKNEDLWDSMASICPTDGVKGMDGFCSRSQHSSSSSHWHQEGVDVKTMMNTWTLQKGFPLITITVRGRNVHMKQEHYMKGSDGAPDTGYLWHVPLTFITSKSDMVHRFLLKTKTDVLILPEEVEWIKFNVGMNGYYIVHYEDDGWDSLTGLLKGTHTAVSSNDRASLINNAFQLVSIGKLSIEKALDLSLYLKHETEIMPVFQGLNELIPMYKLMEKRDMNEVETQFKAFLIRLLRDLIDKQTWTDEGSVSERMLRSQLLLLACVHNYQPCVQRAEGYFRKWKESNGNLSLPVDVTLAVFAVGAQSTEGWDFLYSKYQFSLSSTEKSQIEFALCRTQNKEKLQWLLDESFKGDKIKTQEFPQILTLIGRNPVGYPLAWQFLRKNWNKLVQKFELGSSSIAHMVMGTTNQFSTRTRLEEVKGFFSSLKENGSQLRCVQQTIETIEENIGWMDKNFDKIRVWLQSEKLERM

outcome, inactive:
CC(C)C(NC(=O)CCNC(=O)c1ccc([N+](=O)[O-])cc1)c1nc2ccccc2[nH]1 (centres undefined)
COc1ccc2c3c([nH]c2c1)[C@@H](CO)N(C(C)=O)CC31CN(S(=O)(=O)c2cccs2)C1
CCOC(=O)C1CCN(S(=O)(=O)c2ccc3c(c2)CC(=O)N3C)CC1
O=c1oc2cc(O)ccc2cc1-c1nc2ccccc2o1
